Results: PubChem BioAssay (NCI)
About 83,000 compounds went through this panel and 20% of them were active in at least one assay; those are over-represented in the sample as a whole.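 Results are percent growth after 48 hours of single-concentration exposure. 100 means growth as in untreated cells, lower positive values show inhibition; negative values down to -100 show cell death.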 Calls of active or inactive are those of the source.

These compounds were tested on SK-MEL-28 melanoma (assay: NCI-60 one-dose screen, 48 h (100 = growth as untreated, 0 = no growth, -100 = all killed)). Settings: 1 µM.
Method: Growth inhibition of the SK-MEL-28 human tumor cell line is measured as a screen for anti-cancer activity. Cells are grown in 96 well plates and exposed to the test compound for 48 hours. Compounds are tested at a single concentration, which is 10^-5 M for most compounds. The reported endpoint is percent growth (GI% or GIPRCNT), where numbers from 0 - 100% represent growth inhibition, and numbers from -100% - 0 represent cell death. For example, a value of 40 represents 60% growth inhibition. A value of 0 means no net growth occurred over the course of the experiment. A value of -40 indicates 40% of cells at the beginning of the experiment died by the end of the experiment. A value of -100 means all cells are dead at the end of the experiment.
NCI-60 Human Tumor Cell Lines Screen was performed using the standard one-dose NCI protocol, which is described in more detail at https://dtp.cancer.gov/discovery_development/nci-60/default.htm.
Compounds with GIPRCNT values below 10 were considered active. Activity score was based on GIPRCNT using the following formula: […]
Score is 0 for GIPRCNT values of 100 or above, 50 for GIPRCNT values of 0, and 100 for GIPRCNT values of -100.

For `CC/C(=C(\c1ccc(O)cc1)c1ccc(OCCNC)cc1)c1ccccc1`, which growth is on record?
The growth was 98.5% (inactive).

How did the growth turn out when `CC/C(=C(/c1ccc(O)cc1)c1ccc(OCCN(C)C(=O)CCOCCNC(=O)Cc2ccc3c(c2)CN([C@@H]2CCC(=O)NC2=O)C3=O)cc1)c1ccccc1` was run?
Its growth is 101% (inactive).

Same assay, conditions: 10 µM

Which growth does the source give for `CC/C(=C(\c1ccc(O)cc1)c1ccc(OCCNC)cc1)c1ccccc1` here?
The growth was 93.3% (inactive).

With `CC/C(=C(/c1ccc(O)cc1)c1ccc(OCCN(C)C(=O)CCOCCNC(=O)Cc2ccc3c(c2)CN([C@@H]2CCC(=O)NC2=O)C3=O)cc1)c1ccccc1` as the compound, how does the growth read?
The growth was 80.2% (inactive).

Same assay, conditions: 10 µM unless noted

With `CC1=C(C(=O)Nc2ccccc2)C(c2cccc(Cl)c2Cl)n2c(nc3ccccc32)N1` (stereo not given) as the compound, how does the growth read?
Its growth is 65.5% (inactive).

How did the growth turn out when `CC(C)(C)C(=O)c1c2c(c3ccc4c5ccccc5ccc4n13)C(=O)c1ccccc1C2=O` was run?
The growth was 105% (inactive).

`O=C1Nc2ccccc2/C1=C/C(=O)c1cc2ccccc2oc1=O` was tested. Which growth did it give?
Its growth is 36.7% (inactive).

With `Cc1nn(-c2ccccc2)c2nc(C)n(C(=O)N/N=C/c3cccc([N+](=O)[O-])c3)c(=O)c12` as the compound, how does the growth read?
The growth was 97.8% (inactive).

How did the growth turn out when `S=C(Nc1ccc(OCc2nc3ccc(Cl)cc3[nH]2)cc1)NC1CCCCC1` was run?
The growth was 0.982% (active).

How did the growth turn out when `COc1cc(/C=C/C(=O)c2cnn(-c3cc(=O)[nH]c4ccccc34)c2C)cc(OC)c1OC` was run?
The growth was 36.5% (inactive).

`COc1ccc(-n2c(NC(=O)N3CCN(C)CC3)c(C#N)c3ccccc32)cc1` was tested. Which growth did it give?
The growth was 68.8% (inactive).

For `CS(=O)(=O)c1ccc(-n2nc(C(=O)NCc3ccccc3)cc2-c2ccc(Cl)cc2)cc1`, which growth is on record?
Its growth is 112% (inactive).

For `Cc1ccc2nc(SCc3ccccc3F)n(-c3ccccc3)c(=O)c2c1`, which growth is on record?
Its growth is 100% (inactive).

How did the growth turn out when `Cc1cc(C2(c3cc(C)c(OCC(O)CNc4c(C)n(C)n(-c5ccccc5)c4=O)cc3C(C)C)OC(=O)c3ccccc32)c(C(C)C)cc1OCC(O)CNc1c(C)n(C)n(-c2ccccc2)c1=O` (stereo not given) was run?
The growth was 33.8% (inactive).

For `COc1ccc(C(=O)c2cc(C(C)=O)c3c(C)cc(C)cn23)cc1`, which growth is on record?
The growth was 72.9% (inactive).

Which growth does the source give for `CC(C)C[C@H](NC(=O)[C@@H]1CCCCCCCCCCC(=O)N[C@@H](CC(=O)N2CCC[C@@H]2C2CCCC2)C(=O)N1)B(O)O` here?
Its growth is -5.72% (active).

Which growth does the source give for `COc1ccc(-c2nnc3c(/C=C/c4ccc(Br)cc4)nc4ccccc4n23)cc1` here?
Its growth is 72.4% (inactive).

How did the growth turn out when `COc1ccc2ccccc2c1/C=C1\SC(=Nc2ccc(O)cc2)NC1=O` was run?
The growth was 52.7% (inactive).

How did the growth turn out when `COc1ccc(NC(=O)Nc2nc3ccc([N+](=O)[O-])cc3s2)cc1` was run?
Its growth is 47.7% (inactive).

For `COc1ccccc1NC(=O)N/N=C/c1c[nH]c2ccccc12`, which growth is on record?
Its growth is 44.2% (inactive).

With `COc1cc(C2CC(c3ccc(Cl)cc3)=Nc3c(N)nc(N)nc3N2)ccc1Oc1nc(Nc2ccc(F)cc2)nc(N(C)C)n1` (stereo not given) as the compound, how does the growth read?
Its growth is 75.6% (inactive).

How did the growth turn out when `Cc1ccc(C(=O)Nc2cc(-n3ccnc3C)cc(C(F)(F)F)c2)cc1C#Cc1cnc2cccnn12` was run?
Its growth is -32.4% (active).

With `Cc1ccc(C(=O)Nc2cc(-c3ccccc3)cc(C(F)(F)F)c2)cc1C#Cc1cnc2cccnn12` as the compound, how does the growth read?
The growth was 52.9% (inactive).

For `CCCCCCCCCc1ccc(C(=O)Nc2cc(C)ccc2C(=O)OC)cc1`, which growth is on record?
Its growth is 107% (inactive).

`c1n[nH]cc1-c1nc2ccc3cn[nH]c3c2c2c1CCCC2` was tested. Which growth did it give?
Its growth is 98.2% (inactive).

For `COc1ccc(-c2cc(-c3ccccc3)c(C#N)c(=O)[nH]2)cc1S(N)(=O)=O`, which growth is on record?
Its growth is 107% (inactive).

For `Cc1ccccc1Nc1nnc(-c2c[nH]c3ccccc23)o1`, which growth is on record?
Its growth is 61.3% (inactive).

With `CN(C(=O)CN1C(=O)/C(=C/c2ccco2)SC1=S)C1CCS(=O)(=O)C1` (stereo not given) as the compound, how does the growth read?
The growth was 105% (inactive).

How did the growth turn out when `COc1cc(/C=C/C(=O)c2cnn(-c3cc(=O)[nH]c4ccc(Br)cc34)c2C)cc(OC)c1OC` was run?
The growth was -53% (active).

How did the growth turn out when `CCCCCCCCc1ccc(C(=O)Nc2ccc(C)cc2C(=O)O)cc1` was run?
Its growth is 108% (inactive).

For `COc1ccc(NC(=O)Cn2c(/C=C/c3cccc(Br)c3)nc3ccccc3c2=O)cc1`, which growth is on record?
Its growth is 70.2% (inactive).

How did the growth turn out when `Cc1ccc(Cl)cc1NC(=O)Nc1nc2ccc([N+](=O)[O-])cc2s1` was run?
The growth was -17% (active).

`COc1cccc(-c2ccc(/C=N/NC(=O)c3[nH]c4ccc(Br)cc4c3-c3ccccc3)s2)c1` was tested. Which growth did it give?
Its growth is 8.82% (active).

With `COc1ccc(/C=C/C(=O)c2ccc(OC)c(S(N)(=O)=O)c2)c(C(F)(F)F)c1` as the compound, how does the growth read?
Its growth is 35.5% (inactive).

With `COc1ccc2nc(NC(=O)c3ccc(N(C)C)cc3)sc2c1` as the compound, how does the growth read?
The growth was 95% (inactive).

`N#CC1=C(c2cccs2)Nc2c(c(-c3ccccc3)nn2-c2ccccc2)C12C(=O)Nc1ccc(Br)cc12` (stereo not given) was tested. Which growth did it give?
Its growth is -69.6% (active).

For `CC(=O)Nc1ccc(S(=O)(=O)Nc2ccc(-c3ccc4c(c3)NC(=O)/C4=C\c3ccc[nH]3)cc2)cc1`, which growth is on record?
The growth was 83.6% (inactive).

Which growth does the source give for `CCCn1c(NC(=O)c2cccc(C(N)=O)c2)nc2ccc(CN3CCCCC3)cc21` here?
The growth was 106% (inactive).

For `N#CC1=C(c2ccco2)Nc2c(c(-c3ccccc3)nn2-c2ccccc2)C12C(=O)Nc1ccc(Br)cc12` (stereo not given), which growth is on record?
The growth was 67.5% (inactive).

For `C=CCSc1nnc(-c2c(C)nc3sccn23)o1`, which growth is on record?
Its growth is 96.7% (inactive).
